# According to PubChem BioAssay AID1159580 (chemical genetic matrix, 2015):
# Screen size: about 5,500 compounds; about 2,000 (36%) were called active. Roughly 18% stayed inconclusive and do not appear here. Some of the results follow. Values without a mark were called inactive. Rule as the data show it: active = normalized growth mostly below about 0.91 (no sharp cut-off); inconclusive = no clear call, values can overlap the other calls; inactive = mostly above about 0.92.
# Assay: chemical genetic growth profiling, strain panel (AID 1159580);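 also: tested at 20 µM; growth read once vehicle control cultures reached saturation at 30 °C; 1 = growth at the plate median or of vehicle wells; lower values mean less growth of the strain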
# Settings: S. cerevisiae deletion strains, growth OD
structure (smiles),measurement,setting,value
C1CCN2CC3CC(CN4CCCCC34)C2C1 (centres undefined),normalized growth,"locus YAL013W, strain DEP1, active compounds read low",1.01
same,normalized growth,"locus YAL021C, strain ccr4, active compounds read low",1
same,normalized growth,"locus YAL026C, strain drs2, active compounds read low",1.03
same,normalized growth,"locus YAL030W, strain snc1, active compounds read low",1.01
same,normalized growth,"locus YBL061C, strain skt5, active compounds read low",1.02
same,normalized growth,"locus YBR009C, strain hhf1, active compounds read low",1.02
same,normalized growth,"locus YBR021W, strain FUR4, active compounds read low",1
same,normalized growth,"locus YBR023C, strain chs3, active compounds read low",1.02
same,normalized growth,"locus YBR171W, strain sec66, active compounds read low",1.03
same,normalized growth,"locus YBR229C, strain ROT2, active compounds read low",1.01
same,normalized growth,"locus YBR231C, strain swc5, active compounds read low",1.01
same,normalized growth,"locus YBR279W, strain paf1, active compounds read low",1.02
same,normalized growth,"locus YCL011C, strain gbp2, active compounds read low",1.02
same,normalized growth,"locus YCL016C, strain dcc1, active compounds read low",1.02
same,normalized growth,"locus YCL029C, strain bik1, active compounds read low",1.01
same,normalized growth,"locus YCL061C, strain MRC1, active compounds read low",1.02
same,normalized growth,"locus YCL069W, strain vba3, active compounds read low",1.03
same,normalized growth,"locus YCR088W, strain abp1, active compounds read low",1.03
same,normalized growth,"locus YDL005C, strain med2, active compounds read low",1.03
same,normalized growth,"locus YDL035C, strain GPR1, active compounds read low",1.01
same,normalized growth,"locus YDL040C, strain nat1, active compounds read low",1.01
same,normalized growth,"locus YDL074C, strain BRE1, active compounds read low",1.01
same,normalized growth,"locus YDL101C, strain DUN1, active compounds read low",0.997
same,normalized growth,"locus YDL134C, strain PPH21, active compounds read low",1
same,normalized growth,"locus YDL185W, strain tfp1, active compounds read low",1.01
same,normalized growth,"locus YDL192W, strain arf1, active compounds read low",1.01
same,normalized growth,"locus YDR001C, strain nth1, active compounds read low",1.02
same,normalized growth,"locus YDR069C, strain doa4, active compounds read low",1.03
same,normalized growth,"locus YDR101C, strain arx1, active compounds read low",1.01
same,normalized growth,"locus YDR137W, strain rgp1, active compounds read low",1.02
same,normalized growth,"locus YDR150W, strain NUM1, active compounds read low",1.01
same,normalized growth,"locus YDR159W, strain sac3, active compounds read low",1.03
same,normalized growth,"locus YDR162C, strain NBP2, active compounds read low",0.993
same,normalized growth,"locus YDR195W, strain ref2",0.99
same,normalized growth,"locus YDR297W, strain sur2, active compounds read low",1.01
same,normalized growth,"locus YDR318W, strain mcm21, active compounds read low",0.654 (active)
same,normalized growth,"locus YDR334W, strain swr1, active compounds read low",1.03
same,normalized growth,"locus YDR335W, strain msn5, active compounds read low",1.04
same,normalized growth,"locus YDR388W, active compounds read low",1
same,normalized growth,"locus YDR392W, strain spt3, active compounds read low",0.929
same,normalized growth,"locus YDR502C, strain sam2, active compounds read low",0.974
same,normalized growth,"locus YEL003W, strain gim4, active compounds read low",1.03
same,normalized growth,"locus YEL037C, strain rad23, active compounds read low",1.02
same,normalized growth,"locus YEL061C, strain CIN8 (second series), active compounds read low",1.03
same,normalized growth,"locus YEL061C, strain CIN8, active compounds read low",1.01
same,normalized growth,"locus YER015W, strain faa2, active compounds read low",1.01
same,normalized growth,"locus YER016W, strain bim1, active compounds read low",1.03
same,normalized growth,"locus YER110C, active compounds read low",1.02
same,normalized growth,"locus YER111C, strain swi4, active compounds read low",1.02
same,normalized growth,"locus YER155C, strain BEM2 (second series), active compounds read low",1.05
same,normalized growth,"locus YER155C, strain BEM2, active compounds read low",1.01
same,normalized growth,"locus YER167W, strain BCK2, active compounds read low",1.01
same,normalized growth,"locus YFR010W, strain ubp6, active compounds read low",1.02
same,normalized growth,"locus YGL078C, strain dbp3, active compounds read low",0.983
same,normalized growth,"locus YGL086W, strain mad1, active compounds read low",0.901 (active)
same,normalized growth,"locus YGL167C, strain pmr1, active compounds read low",1.02
same,normalized growth,"locus YGL173C, strain kem1, active compounds read low",1.03
same,normalized growth,"locus YGL227W, strain vid30, active compounds read low",1.02
same,normalized growth,"locus YGL240W, strain doc1, active compounds read low",1.03
same,normalized growth,"locus YGL248W, strain PDE1, active compounds read low",0.998
same,normalized growth,"locus YGL253W, strain hxk2, active compounds read low",1.02
same,normalized growth,"locus YGR078C, strain PAC10, active compounds read low",1
same,normalized growth,"locus YGR135W, strain pre9, active compounds read low",0.838 (active)
same,normalized growth,"locus YGR229C, strain SMI1, active compounds read low",1.01
same,normalized growth,"locus YGR252W, strain gcn5, active compounds read low",0.732 (active)
same,normalized growth,"locus YHR013C, strain ard1, active compounds read low",1.01
same,normalized growth,"locus YHR027C, strain rpn1, active compounds read low",1.01
same,normalized growth,"locus YHR030C, strain SLT2, active compounds read low",1.01
same,normalized growth,"locus YHR079C, strain IRE1 (second series), active compounds read low",0.999
same,normalized growth,"locus YHR094C, strain hxt1, active compounds read low",1.01
same,normalized growth,"locus YHR129C, strain ARP1, active compounds read low",1
same,normalized growth,"locus YHR142W, strain chs7, active compounds read low",1
same,normalized growth,"locus YHR200W, strain rpn10, active compounds read low",1
same,normalized growth,"locus YIL066C, strain RNR3, active compounds read low",1.02
same,normalized growth,"locus YIL073C, strain SPO22, active compounds read low",1.07
same,normalized growth,"locus YIL125W, strain kgd1, active compounds read low",1
same,normalized growth,"locus YIR030C, strain dcg1, active compounds read low",1.01
same,normalized growth,"locus YJL092W, strain hpr5, active compounds read low",1.03
same,normalized growth,"locus YJL095W, strain BCK1 (second series), active compounds read low",1.02
same,normalized growth,"locus YJL095W, strain BCK1, active compounds read low",0.995
same,normalized growth,"locus YJL115W, strain asf1, active compounds read low",1.03
same,normalized growth,"locus YJL129C, strain trk1, active compounds read low",1.02
same,normalized growth,"locus YJL134W, strain LCB3, active compounds read low",1.01
same,normalized growth,"locus YJL154C, strain vps35, active compounds read low",1.02
same,normalized growth,"locus YJL164C, strain tpk1, active compounds read low",1.01
same,normalized growth,"locus YJL166W, strain qcr8, active compounds read low",1.02
same,normalized growth,"locus YJL168C, strain set2, active compounds read low",1.01
same,normalized growth,"locus YJL187C, strain SWE1 (second series), active compounds read low",1.01
same,normalized growth,"locus YJL187C, strain SWE1, active compounds read low",1.02
